Screening results: PubChem BioAssay, Broad Institute
aSyn UTR act: Activators via SNCA 5'UTR binding, MLPCN; alpha-synuclein 5'UTR reporter, activators screen; activity score, % (tested at 7.5 µM), hits read low; hit rate 7.1% among 300,000; in the data active = activity score below about -60%
Of the large screens only hits and unclear results are named; the others gave an inactive call. Not all results are given here.

COc1ccc(/C=C2\SC(=S)N(CCCC(=O)NNC(=O)c3ccccc3O)C2=O)cc1	none
COc1cccc2cc(C(=O)OCC(=O)NCc3ccc4c(c3)OCO4)c(=O)oc12	aSyn UTR act -91.5
COc1cc(Cl)cc(/C=C/c2ccc3ccccc3n2)c1OC(C)=O	aSyn UTR act -127
CCC(=O)Oc1ccc(NC(=O)CSCc2ccccc2)cc1	aSyn UTR act -106
O=C(Nc1nc2c(s1)CN(Cc1ccccc1)CC2)C1CCCC1	aSyn UTR act -82
Cc1nn(-c2cc(C)c3ccccc3n2)c2c1CCC2	aSyn UTR act -90
O=c1c2ccccc2nc2c3ccccc3c(NCCN3CCOCC3)nn12	aSyn UTR act -344.7
COC(=O)c1cnn(-c2nc(-c3ccccc3)cs2)c1N	aSyn UTR act -171
Nc1c(C(=O)c2ccc(Br)s2)oc2ccccc12	aSyn UTR act -149
CC(=O)c1ccc(NC(=O)CCc2nnc3ccc(N4CCCC4)nn23)cc1	aSyn UTR act -95
Cc1cc(C)c(NN=c2c(=O)c3ccccc3c2=O)c(C)c1	aSyn UTR act -125
Cc1ccc(-c2nnc(N(C)C(=O)c3ccncc3)s2)cn1	aSyn UTR act -77
CC/C(=N/NC(=O)c1ccccc1)c1ccc(OCCN2CCOCC2)cc1	aSyn UTR act -103
Cn1nccc1C(=O)Nc1ccc(Cl)cc1	aSyn UTR act -63
C(=N\Nc1nncc2ccccc12)/c1ccccn1	none
Cc1ccc(Nc2ccc([N+](=O)[O-])cn2)cc1Cl	aSyn UTR act -93
Cc1nnc(NC(=O)c2c(F)c(F)c(F)c(F)c2F)s1	aSyn UTR act -73.0
Cc1ccc(N=C2c3ccccc3C(=O)C2[N+](=O)[O-])cc1C (configuration not stated)	aSyn UTR act -109.7
N#CC1(NC(=O)Cn2ncc(Cl)c(Cl)c2=O)CCCCC1	aSyn UTR act -206
CC(C)C(O)C1CCN(Cc2nc(-c3cccs3)no2)CC1 (configuration not stated)	aSyn UTR act -107.7
O=C(Nc1ccc(Br)cc1)c1cnccn1	aSyn UTR act -94
CCOC(=O)c1cnc(SCCc2ccccc2)nc1N	aSyn UTR act -102.2
Clc1ccc(-c2cc(CSc3cccc(Cl)c3)on2)cc1	aSyn UTR act -67
CCCC(C(=O)Nc1ccc2c(C)cc(=O)oc2c1)c1ccccc1 (configuration not stated)	aSyn UTR act -66
COc1cccc(Oc2nnnn2-c2ccccc2)c1	aSyn UTR act -180
c1ccc(NCc2nc(-c3ccccc3)no2)cc1	aSyn UTR act -133
Cc1ccnc(NC(=O)Cc2ccc(-c3ccccc3)cc2)c1	aSyn UTR act -122
C/C(=N\Nc1ccc([N+](=O)[O-])cc1)c1ccc(N)cc1	aSyn UTR act -101
CN(/N=C/c1cccnc1)c1cnc2ccccc2n1	aSyn UTR act -139
Nc1nc(-c2ccccc2)cs1	aSyn UTR act -97.5
COc1cc(C(=O)Nc2nc3ccccc3s2)ccc1OCc1c(C)noc1C	aSyn UTR act -110
c1ccc(-c2nnc(SCc3cn4ccsc4n3)o2)cc1	aSyn UTR act -75
COc1ccc(NC(=O)c2onc(C)c2Cl)cc1	aSyn UTR act -124
CCOc1ccc2nc(SCc3ccccc3C#N)sc2c1	aSyn UTR act -220
Cc1ccc(C(=O)O/N=C(\N)c2ccc(Br)cc2)cc1	aSyn UTR act -215
O=[N+]([O-])c1nn(-c2ccc3c(c2)OCCO3)n(O)c1=NCc1ccc(F)cc1	aSyn UTR act -123.9
Cc1ccc(C)c(-c2nc3ccc(N)cc3[nH]2)c1	aSyn UTR act -64
CSc1cccc(NC(=O)/C=C/c2ccco2)c1	aSyn UTR act -178
N#Cc1cn(-c2ccccc2)nc1-c1ccccc1	aSyn UTR act -78
O=C1S/C(=C\c2cccs2)C(=O)N1c1ccc(O)cc1	aSyn UTR act -133
O=C(Nc1ccc(C2SCCS2)cc1)c1ccccc1	aSyn UTR act -88.3
CCc1nonc1NC(=O)c1oc2cc(Br)ccc2c1C	aSyn UTR act -113
CC1CN(S(=O)(=O)c2ccc(C(=O)Nc3nnc(-c4ccc5c(c4)CCCC5)o3)cc2)CC(C)O1 (configuration not stated)	none
Cc1ccc(C(=O)N/C(=C\c2ccc(-c3ccccc3[N+](=O)[O-])o2)C(=O)NCCCN2CCOCC2)cc1	none
Cc1ccc(N(CC(=O)NCCSc2ccccn2)S(C)(=O)=O)cc1	aSyn UTR act -97.9
FC(F)(F)c1cnc(COc2ccc(Cl)cc2Cl)c(Cl)c1	aSyn UTR act -81.8
O=C(N/N=C/c1sc2ccccc2c1O)c1ccccc1	none
O=[N+]([O-])c1ccc(O)c(/C=N/Nc2ccc(Cl)nn2)c1	none
Nc1cnc(Nc2ccc(Br)cc2)nc1N	aSyn UTR act -105.9
COc1cccc(/C=N/NC(=O)c2cc(-c3cccn3C)n[nH]2)c1O	none
O=C(NC(=S)Nc1ccccn1)c1ccc([N+](=O)[O-])cc1	aSyn UTR act -118.9
Cc1ccc(N/C=C/C(=O)c2ccccc2)cc1Br	aSyn UTR act -83
COc1ccc(C)cc1NC(=O)CCc1c(C)nn(-c2ccc(N3CCCCC3)nn2)c1C	aSyn UTR act -95
Cc1ccc(NC(=O)c2cc(-c3cccc(O)c3)on2)cc1C	aSyn UTR act -114.8
CCc1ccc2[nH]c3nc(C)cc(C)c3c(=O)c2c1	aSyn UTR act -231.8
COc1ccc2c(c1)oc(=O)c1cc(OC)ccc12	aSyn UTR act -182
O=C(Nc1ccc(N2CCCC2=O)cc1)c1cccc(F)c1	aSyn UTR act -98
CCCCCOc1ccc(/C=C/c2c([N+](=O)[O-])c(=O)n(C)c(=O)n2C)cc1	aSyn UTR act -175
O=c1[nH]c(/C=C/c2ccccc2[N+](=O)[O-])nc2ccccc12	aSyn UTR act -190
COc1ccc(NC(=O)Nc2ccc(OC)cc2)cc1	aSyn UTR act -99
COc1ccc(OC)c(C(=O)CC2OC(=O)c3ccccc32)c1 (configuration not stated)	aSyn UTR act -70
Clc1ccc2oc(-c3ccccc3)nc2c1	aSyn UTR act -151
Cc1cc(C(=O)N/N=C/c2cccc([N+](=O)[O-])c2)c(C)n1-c1ccccc1	aSyn UTR act -142
O=C(CSc1ncn(-c2ccccc2)n1)c1cccs1	aSyn UTR act -177
Cc1c(C(=O)/C=C/c2cccs2)oc2ccc(F)cc12	aSyn UTR act -201.5
CCN1CCN(Cc2ccc(NC(=O)Nc3ccc(OC)cc3)cc2)CC1	aSyn UTR act -74
CCOC(=O)c1ccc(N=NN(C)C)cc1	aSyn UTR act -156
Cc1cc(/C=N/Nc2ccc([N+](=O)[O-])cn2)c(C)n1-c1ccccc1	aSyn UTR act -137
O=C1C2=C(c3ccccc31)[N+](=O)C1CCCCC1N2[O-] (configuration not stated)	aSyn UTR act -72.6
O=[N+]([O-])c1ccc2nc(-c3ccccc3)oc2c1	aSyn UTR act -224
CN(CCCC(=O)O)c1ccc(N=Nc2ccc([N+](=O)[O-])cc2)cc1	aSyn UTR act -65
O=C(/C=C/c1ccc(F)cc1)NCc1cccs1	aSyn UTR act -112
Cc1ccc(Sc2ncccc2COC(=O)NC(C)C)cc1	aSyn UTR act -89.1
CCS(=O)(=O)Nc1cc(-c2nc3cccnc3s2)ccc1C	aSyn UTR act -122.7
CCc1nnc(NC(=O)c2ccc(N(C)S(=O)(=O)c3ccccc3)cc2)s1	aSyn UTR act -129.0
Cc1cccc(C)c1NC(=O)c1c[nH]c2ccccc12	aSyn UTR act -120.1
Cc1cc(SCC(=O)c2ccccc2)n2ncc(-c3ccccc3)c2n1	aSyn UTR act -138.0
C[C@H](NC(=O)[C@@H]1Cc2ccccc2CN1)C(=O)Nc1ccc2c(c1)OCCO2	aSyn UTR act -65
C/C(=N\NC(=O)c1ccc(C)cc1)c1c(C)[nH]n(-c2ccccc2)c1=O	none
O=C(N/N=C/c1ccccc1)c1n[nH]c2c1CCCC2	aSyn UTR act -88
COc1ccc(C2C=C(C)Nc3ncnn32)cc1 (configuration not stated)	aSyn UTR act -154
CC(=O)c1ccc(N2CCN(C(=O)c3ccc(Cn4c(=S)[nH]c5ccc(N6CCOCC6)cc5c4=O)cc3)CC2)cc1	aSyn UTR act -71.7
CCOC(=O)c1c(C)[nH]c(N=Nc2ccc(OC)cc2)c1C	aSyn UTR act -249
Cc1cnc(C(=O)Nc2ccc(N3CCOCC3)cc2)cn1	aSyn UTR act -73
COc1cccc2sc(N(CCCN(C)C)C(=O)c3ccc(S(=O)(=O)N4CCCc5ccccc54)cc3)nc12	none
